Test results as given in PubChem BioAssay (EPA / NIEHS).
Inconclusive results are not listed. Active and inactive are the calls of the source. How the source made its calls, unless noted: active means hit-call score of the fitted dose curve at least 0.9, where 1 is the maximum; inactive means score below 0.9.

Assays:
[1] = CCTE_Simmons_MITO_inhib_resp_rate: CCTE's HepG2 Seahorse XF Respirometric Screening Assay at Inhibited Respiratory State [full ETC block], Simmons Lab (AID 2284006); details: actives raise or lower the signal
How it was run: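 Compound injected onto HepG2 cells (125 nM–100 uM final, 7 points); FCCP then rotenone/antimycin A added. Oxygen consumption read every 6 min (3 min mix, 3 min measure) for 72 min. Inhibited-state OCR fitted against DMSO.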

[2] = CCTE_Simmons_MITO_viability: CellTiter-Glo Viability Assessment for CCTE's HepG2 Seahorse XF Respirometric Screening Assay [post-hoc], Simmons Lab (AID 2284007; active means hit-call score of the fitted dose curve at least 0.9, where 1 is the maximum;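 on AC50: cells exposed to chemical for 90 min before the ATP read; actives lower ATP signal relative to DMSO baseline meaning reduced viability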)
How it was run: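 After the Seahorse oxygen-consumption sequence (basal, FCCP, rotenone/antimycin A; 72 min total), HepG2 viability was scored as ATP content by bioluminescence. Chemicals ran at seven concentrations up to 100 uM final for 90 min.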

[3] = CCTE_Shafer_MEA_acute_spike_number: CCTE's Neural Acute Assay for Total Number of Spikes, Shafer Lab (AID 2284008);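 on AC50: curve fitted for decrease in spike count so AC50 reflects inhibitors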
How it was run: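 Using an adaptive detector set to 8x rms noise, spikes were counted in 40-min windows before and after compound addition (0.03-40 uM) to rat cortical networks at 37 C; the well-level change from baseline was analysed relative to DMSO.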

[4] = CCTE_Shafer_MEA_acute_firing_rate_mean: CCTE's Neural Acute Assay for Mean Firing Rate, Shafer Lab (AID 2284009);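 further: analyzed for loss of signal so actives lower firing rate relative to DMSO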
How it was run: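 Percent change in well-mean firing rate was derived from extracellular spikes detected at 8x rms noise (300-5000 Hz band-pass) before and after a 40-min compound exposure. Cultures were primary rat cortical neurons, tested at 0.03-40 uM.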

[5] = CCTE_Harrill_HTTr_Viability_MCF7: CCTE's 6-hour Cell Viability Assessment for the High-Throughput Transcriptomics (HTTr) Platform, in MCF-7 cells cultured in DMEM + 10% fetal bovine serum, Harrill Lab (AID 2284010)
How it was run: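 Cells were dosed with chemicals in an eight-point dilution series, imaged 6 hours later for propidium iodide uptake, and the endpoint was analyzed by bidirectional fitting against DMSO as negative control.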

[6] = CCTE_Harrill_HTTr_CellCount_MCF7: CCTE's Cell Proliferation Assessment for the High-Throughput Transcriptomics (HTTr) Platform, Harrill Lab (AID 2284012; active means hit-call score of the fitted dose curve at least 0.9, where 1 is the maximum;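 further: count of Hoechst-stained nuclei per well by high-content imaging in MCF-7 cells; cells exposed to compound for six hours; intended direction is loss of nuclei count meaning fewer cells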)
How it was run: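 Chemicals in eight-point dilution series are added to MCF-7 cells for six hours, nuclei are stained with Hoechst and imaged, and per-well nuclei counts are fitted in both directions relative to DMSO controls.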

[7] = CCTE_Shafer_MEA_acute_burst_number: CCTE's Neural Acute Assay for Single-Electrode Bursts, Shafer Lab (AID 2284013)
How it was run: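 Spontaneous network activity of primary rat cortical neurons was recorded extracellularly on microelectrode arrays at 37 C, with 40-min periods before and during exposure to 0.03-40 uM compound on DIV 13 or 15.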

[8] = CCTE_Shafer_MEA_acute_burst_duration_mean: CCTE's Neural Acute Assay for Mean Burst Duration, Shafer Lab (AID 2284014);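 further: hits are decreases in mean burst duration relative to DMSO controls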
How it was run: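 Read-out is the per-well percent change in mean burst duration (first to last spike within a single-electrode burst) between 40-min recordings before and after compound. Cultures were primary rat cortical neurons on MEAs, dosed at 0.03-40 uM on DIV 13 or 15.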

[9] = CCTE_Shafer_MEA_acute_per_burst_spike_number_mean: CCTE's Neural Acute Assay for Average Number of Spikes Per Burst, Shafer Lab (AID 2284015);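 further: hits are decreases in mean spikes per burst versus baseline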
How it was run: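 Primary rat cortical neurons on 48-well MEA plates, treated on DIV 13 or 15 at 0.03-40 uM. Spontaneous activity recorded 40 min before and 40 min after compound at 37 C; percent change in mean spikes per single-electrode burst per well, fitted in the loss direction versus DMSO.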

[10] = CCTE_Shafer_MEA_acute_interburst_interval_mean: CCTE's Neural Acute Assay for Mean Interburst Interval, Shafer Lab (AID 2284016);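 further: percent change of mean interburst interval versus each well's own pre-dose baseline; curves fitted for decrease in interburst interval relative to DMSO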
How it was run: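 Primary rat cortical neurons on 16-electrode MEA wells were recorded 40 min at baseline on DIV 13 or 15, then 40 min after compound (0.03-40 uM), at 37 C. Value is percent change in mean interburst interval per well, DMSO as negative control.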

[11] = CCTE_Shafer_MEA_acute_burst_percentage_mean: CCTE's Neural Acute Assay for Percentage of Spikes in a Burst, Shafer Lab (AID 2284017);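 on AC50: curve fitted for loss of signal so potency reflects decreased burst percentage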
How it was run: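 Primary rat cortical neurons on 16-electrode MEA wells; 40 min baseline recorded at DIV 13 or 15, then 40 min after compound (0.03-40 uM) at 37 C. Well-mean fraction of spikes in single-electrode bursts; percent change from baseline, DMSO as negative control.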

[12] = CCTE_Shafer_MEA_acute_burst_percentage_std: CCTE's Neural Acute Assay for Standard Deviation of Burst Percentage, Shafer Lab (AID 2284018);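 further: fitted in the negative direction so actives lower burst percentage SD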
How it was run: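 Value is percent change from baseline in the across-electrode SD of spikes-in-bursts percentage, wells with >/= 10 active electrodes. Acute 40-min exposure to 0.03-40 uM on DIV 13 or 15 rat cortical cultures, recorded at 37 C after 40-min baseline.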

[13] = CCTE_Shafer_MEA_acute_per_network_burst_spike_number_mean: CCTE's Neural Acute Assay for Average Number of Spikes in a Network Burst, Shafer Lab (AID 2284019);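 on AC50: curve fitted for loss of signal so actives reduce spikes per network burst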
How it was run: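 Read-out is mean spike count per network burst, taken as percent change between a 40-min pre-exposure and a 40-min post-exposure recording per well. Rat primary cortical neurons on MEAs at 37 C, DIV 13 or 15; compounds at 0.03-40 uM.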

[14] = CCTE_Shafer_MEA_acute_per_network_burst_spike_number_std: CCTE's Neural Acute Assay for Standard Deviation of Number of Spikes in a Network Burst, Shafer Lab (AID 2284020);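 further: fitted for decrease in spike-number SD versus DMSO so actives lower it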
How it was run: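 Spontaneous network activity of primary rat cortical neurons is recorded extracellularly before and after a 40-min compound exposure (0.03-40 uM) at 37 C. The endpoint is the well's percent change in burst spike-number SD.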

[15] = CCTE_Shafer_MEA_acute_per_network_burst_electrodes_number_mean: CCTE's Neural Acute Assay for Mean Number of Electrodes in a Network Burst, Shafer Lab (AID 2284021);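 further: curves fitted for decreases only so hits reduce electrodes per burst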
How it was run: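 Percent change from baseline in average electrode count per network burst, rat cortical cultures on 48-well MEAs; 40-min recordings each side of exposure, DIV 13 or 15; threshold 8x rms noise; DMSO as negative control.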

[16] = CCTE_Shafer_MEA_acute_network_burst_percentage: CCTE's Neural Acute Assay for Percentage of Network Bursts, Shafer Lab (AID 2284022);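 further: curves fitted for loss so actives lower network burst percentage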
How it was run: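 On DIV 13 or 15, at least three wells of rat cortical neurons per compound are dosed at 0.03-40 uM. Spontaneous firing is detected at 8x rms noise for 40 min before and after dosing at 37 C. The percent change in network-burst spike share is reported.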

[17] = CCTE_Shafer_MEA_acute_cross_correlation_area: CCTE's Neural Acute Assay for Area of Cross Correlation, Shafer Lab (AID 2284024);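 further: area under pooled inter-electrode spike cross-correlation near zero lag as percent change from own baseline; curves fitted for loss of cross-correlation area so actives lower synchrony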
How it was run: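 Extracellular recordings from cultured rat cortical neurons measure network synchrony as cross-correlation area; each well's post-compound value (0.03-40 uM, 40 min) is compared with its own 40 min baseline to give percent change.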

[18] = CCTE_Shafer_MEA_acute_cross_correlation_HWHM: CCTE's Neural Acute Assay for Cross Correlation at Half Width at Half Maximum, Shafer Lab (AID 2284026);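 further: percent change per well from pre-dose baseline in spike cross-correlogram half width; hits are a decrease in cross-correlogram half width relative to DMSO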
How it was run: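 Percent change in cross-correlogram half width at half maximum, narrower meaning more synchrony, was derived per well from paired 40-min recordings before and during exposure to 0.03-40 uM compound in rat cortical cultures at 37 C.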

[19] = CCTE_Shafer_MEA_acute_synchrony_index: CCTE's Neural Acute Assay for Synchrony, Shafer Lab (AID 2284027);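 further: fitted for loss of signal so actives lower synchrony relative to DMSO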
How it was run: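 Readout is percent change in the unitless network synchrony index (0 low, 1 high) between a 40-min baseline and a 40-min recording in compound. Cultures were primary rat cortical neurons on MEAs, treated at 0.03-40 uM on DIV 13 or 15.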

[20] = CCTE_Harrill_HTTr_Apoptosis_MCF7: CCTE's 6-hour Apoptosis Assessment for the High-Throughput Transcriptomics (HTTr) Platform, in MCF-7 cells cultured in DMEM + 10% fetal bovine serum, Harrill Lab (AID 2284011)
How it was run: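 Apoptosis in MCF-7 cells grown in DMEM with 10% fetal bovine serum was scored after a six hour exposure by high content imaging of caspase-3/7 activation (CellEvent Caspase 3/7 Green), with DMSO serving as negative control and baseline.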

Measured: AC50

N#CSCSC#N
active: [2] 67.6 µM | [6] 92.6 µM | [10] 30.5 µM | [11] 27 µM | [16] 30.5 µM | [19] 28.4 µM
not listed: [20]
inactive: all other assays above

CC(COc1ccc(Oc2ccccc2)cc1)Oc1ccccn1 (stereo unspecified)
active: [3] 20 µM | [4] 20 µM | [8] 20 µM | [9] 10.2 µM | [11] 10.3 µM | [12] 20 µM | [14] 10.1 µM | [15] 20 µM | [16] 32.7 µM | [18] 8.8 µM | [19] 20 µM
inactive: [1] | [5] | [20] | [6] | [7] | [10] | [13] | [17]

CC(C1CC1)C(O)(Cn1cncn1)c1ccc(Cl)cc1 (stereo unspecified)
inactive: [1] | [2] | [5] | [6]

CCCSP(=O)(OCC)SCCC
inactive: [1] | [2] | [5] | [6]

CCOP(=S)(OCC)SCCSCC
active: [15] 2.98 µM | [18] 8.93 µM
not listed: [2] | [6] | [20]
inactive: all other assays above

CCCOCC(=Nc1ccc(Cl)cc1C(F)(F)F)n1ccnc1
active: [2] 18.2 µM | [3] 0.568 µM | [4] 0.571 µM | [7] 0.686 µM | [8] 6.29 µM | [9] 2.02 µM | [11] 2.71 µM | [13] 0.943 µM | [14] 4.42 µM | [17] 0.44 µM | [18] 1.6 µM | [19] 2.69 µM
inactive: [1] | [5] | [6] | [10] | [12] | [15] | [16]

C=C(C)[C@H]1Cc2c(ccc3c2O[C@@H]2COc4cc(OC)c(OC)cc4[C@@H]2C3=O)O1
active: [1] 0.0842 µM | [2] 13.3 µM | [3] 2.81 µM | [4] 2.85 µM | [12] 30.3 µM | [18] 30.7 µM | [19] 20 µM
not listed: [20]
inactive: all other assays above
